Source: PubChem BioAssay (Tox21)
Results filed as inconclusive are left out. Active and inactive are the calls of the source. Calls follow the shape of the dose curve; as a rule, active = well fitted inhibition curve with a large enough effect in the repeat runs; inconclusive = weak or mixed curves; inactive = flat fitted curve, though single readings scatter.

Experiment: qHTS assay to identify small molecule HDAC inhibitors (AID 1259364); also: nearly all actives have a fitted effect of over 45% in size; as to activity change, negative = inhibition: top concentration of the series differs between compounds
Conditions: HCT-116 HDAC-Glo I/II luminescence, 2 h; series mostly up to 92.4 µM; activity change, negative = inhibition: at the top concentration
Description: U.S. Tox21 Program National Center for Advancing Translational Sciences [NCATS] NIH Chemical Genomics Center [NCGC] U.S. Environmental Protection Agency [EPA] National Institutes of Environmental Health Sciences [NIEHS] National Toxicology Program [NTP] U.S. Food and Drug Administration [FDA] Tox21 Assay Overview: Histone deacetylases (HDACs) are a group of epigenetic enzymes that regulate gene expression by histone deacetylation. HDACs are capable of introducing epigenetic modifications and such aberrations contribute to the onset and progression of several human diseases, thus making HDACs a popular therapeutic target. For identifying endogenous class I/II HDAC inhibitors a homogenous, luminogenic HDAC I/II cell based assay was used to measure the relative activity of class I and II HDACs from cells. Wild type HCT-116 cells were used to screen Tox21 libraries for identifying class I/II HDAC inhibitors.
Tox21 Assay Protocol Summary: HCT-116 cells were dispensed at 1,500 per well in 5uL of culture medium into white solid bottom 1536-well plates (Greiner Bio-One, Monroe, NC) using a Multidrop Combi (Thermo Scientific, Waltham, MA) dispenser. The assay plates were incubated at 37 C and 5% CO2 for an overnight, and then 23nL of compounds dissolved in DMSO and positive control were transferred using a Pintool station (Wako, San Diego, CA). The assay plates were incubated at 37C and 5% CO2 for 2hr. After compound treatment, 4uL of HDAC-Glo reagent (Promega Corporation, Madison, WI) was added to each well of the assay plates using Flying Reagent Dispenser (FRD, Aurora Discovery, San Diego, CA) and incubated the assay plates at room temperature for 30min. The luminescence signal was quantified using a ViewLux plate reader (Perkin Elmer, Shelton, CT).
% is scaled to controls: 0 for no effect and ±100 for the full control effect; potency is read from the fitted curve at half-maximal effect.

Compound	activity change, negative = inhibition	Potency
C[C@]12CCC(=O)C=C1C=C[C@@H]1[C@@H]2CC[C@@]2(C)[C@H]1CC[C@@]21CCC(=O)O1	1.76% [at 42.5 µM] (inactive)	
O=[N+]([O-])c1cccc(S(=O)(=O)NCCNS(=O)(=O)c2cccc([N+](=O)[O-])c2)c1	1.26% [at 42.5 µM] (inactive)	
COCc1c(C(C)C)nc(C(C)C)c(/C=C/[C@@H](O)C[C@@H](O)CC(=O)O)c1-c1ccc(F)cc1		inactive
NC(=O)N(O)[C@@H]1COc2cc(OCc3ccccc3)ccc21		1.72 µM (active)
Nc1nccs1	-1.35% (inactive)	
CCOC(=O)c1ccccc1C	2.7% (inactive)	
COc1cc2ncnc(Nc3ccc(F)c(Cl)c3)c2cc1OCCCN1CCOCC1	4.39% [at 42.5 µM] (inactive)	
Nc1nc(Cl)nc2c1ncn2[C@@H]1O[C@H](CO)[C@@H](O)[C@@H]1F	-11% [at 42.5 µM] (inactive)	
Cc1cc(C(=C2C=CC(=Nc3ccc(S(=O)(=O)O)cc3S(=O)(=O)O)C=C2)c2ccc(Nc3ccc(S(=O)(=O)O)cc3)cc2)ccc1N	-13.1% [at 42.5 µM] (inactive)	
Cc1occc1C(=O)Nc1ccc(C(=O)N2CCC(F)(F)/C(=C\C(=O)N3CCC(N4CCCCC4)CC3)c3ccccc32)cc1	1.42% [at 42.5 µM] (inactive)	
CC[C@@H]([C@H](C)O)n1ncn(-c2ccc(N3CCN(c4ccc(OC[C@@H]5CO[C@@](Cn6cncn6)(c6ccc(F)cc6F)C5)cc4)CC3)cc2)c1=O	-0.591% [at 42.5 µM] (inactive)	
CCCCCCCCCCCC(=O)[O][Sn]([CH2]CCC)([CH2]CCC)[O]C(=O)CCCCCCCCCCC	-5.38% [at 42.5 µM] (inactive)	
CC1=C(C=O)C(C)(C)CCC1	7.26% (inactive)	
O=C(C(=O)c1ccccc1)c1ccccc1	-18.9% (inactive)	
C[C@@H]1C[C@H]2[C@@H]3CCC4=CC(=O)C=C[C@]4(C)[C@@]3(F)[C@@H](O)C[C@]2(C)[C@H]1C(=O)CO	4.61% [at 42.5 µM] (inactive)	
CCC(C)(C)C1CCC(O)CC1 (stereo not given)	3.35% (inactive)	
CC1C2CC(CC2C2CCCC(O)C2)C1(C)C (stereo not given)	2.78% (inactive)	
CC(=O)N(c1onc(C)c1C)S(=O)(=O)c1ccc(N)cc1	9.29% [at 42.5 µM] (inactive)	
CCOC(=O)CC(=O)C(=O)OCC	-0.0043% (inactive)	
N#C/C(=C1/SC[C@@H](c2ccc(Cl)cc2Cl)S1)n1ccnc1	-8.48% [at 42.5 µM] (inactive)	

Compound	activity change, negative = inhibition	Potency
CCn1nc(C)c2c1C(=O)NCC(c1ccc(O)cc1)=N2	-8.65% (inactive)	
Cc1cnc(C)c(C)n1	4.89% (inactive)	
C[N+]1(C)CCC(=C(c2ccccc2)c2ccccc2)CC1	1.39% [at 42.5 µM] (inactive)	
CCCc1c(OCCCOc2ccc(OCC(=O)O)cc2)ccc(C(C)=O)c1O	-0.183% (inactive)	
C[C@@H]1C[C@H]2[C@@H]3CCC4=CC(=O)C=C[C@]4(C)[C@@]3(F)[C@@H](O)C[C@]2(C)[C@@]1(O)C(=O)CO	11.4% (inactive)	
CCOc1cc(N)c(Cl)cc1C(=O)NCC1CN(Cc2ccc(F)cc2)CCO1 (stereo not given)	19.2% [at 42.5 µM] (inactive)	
C=C(C)C(=O)OCCOC(=O)CC(C)=O	-5.26% (inactive)	
Brc1cc(-c2ccc(Br)c(Br)c2Br)cc(Br)c1Br	3.92% [at 42.5 µM] (inactive)	
CN(C)C(=O)Nc1ccc(Oc2ccc(Cl)cc2)cc1	-18.8% (inactive)	
Cc1cc(OI)c(C(C)C)cc1-c1cc(C(C)C)c(OI)cc1C	0.222% [at 42.5 µM] (inactive)	
CN1C(=O)CC(C)(c2ccccc2)C1=O (stereo not given)	-3.86% [at 42.5 µM] (inactive)	
Nc1ccc(Cl)cc1[N+](=O)[O-]	-3.96% (inactive)	
O=C(NCCCN1CCOCC1)c1ccc(Cl)cc1	14.1% [at 42.5 µM] (inactive)	
CC1(C)C2=CCCC(C)(C)[C@]23CC[C@H]1C3	3.09% (inactive)	
O=C(CCCCCCCCC#CI)Oc1ccccc1	5.12% [at 42.5 µM] (inactive)	
C/C=C/C=C/CCCCCCCO	-17.2% (inactive)	
O=c1[nH]c2ccc(S(=O)CCN3CCC(Cc4ccc(F)cc4)CC3)cc2o1 (stereo not given)	-11% (inactive)	
C=CCNc1nc(NCC=C)nc(N2CCN(C(c3ccc(F)cc3)c3ccc(F)cc3)CC2)n1	-3.11% [at 42.5 µM] (inactive)	
CC1CC(O)CC(C)(C)C1 (stereo not given)	0.785% (inactive)	
CCn1cc(C(=O)O)c(=O)c2cc(F)c(N3CCNCC3)nc21	1.5% [at 42.5 µM] (inactive)	
